Experimental findings from the supplement of paper PMC7858590 are described below.

One experiment concerns human monocyte-derived macrophages (polarized). Kind of experiment: cell shape (eccentricity) Z-score vs DMSO control; higher = more elongated, M2-like morphology. The note with it: 5 µM; 24 h; macrophage state: M1-polarized (IFNg + TNFa), cytokines present during treatment. As to the method: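 Primary-screen hits were rescreened on polarized hMDMs with the differentiating cytokines (IL-4 + IL-13 or IFNg + TNFa) kept in the medium during treatment with compound at 5 uM for 24 h. The eccentricity Z-score vs DMSO wells is averaged over experiments.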
On to `CCC1(CC)C(=O)NC(=O)NC1=O`, for which the “cell shape (Z-score)” value is -5.4.

With `Clc1ccc(C2=CCCC3CCC2N3)cn1` (stereo not drawn), the “cell shape (Z-score)” value was 9.06.

Take `COc1ccc2c3c([nH]c2c1)[C@H](CC(C)C)N1C(=O)[C@H](CCC(=O)OC(C)(C)C)NC(=O)[C@@H]1C3`: the “cell shape (Z-score)” value was 6.14.

Consider `CNc1ccc2oc(C[C@H]3O[C@@]4(CC[C@H]3C)O[C@H]([C@H](C)C(=O)c3ccc[nH]3)[C@H](C)C[C@H]4C)nc2c1C(=O)O`, for which the “cell shape (Z-score)” value was -11.1.

Turning to `COc1cc2ccc(=O)oc2c2ccoc12`, the “cell shape (Z-score)” value stood at 8.59.

As to `CC(C)=CC1C(C(=O)OCc2coc(Cc3ccccc3)c2)C1(C)C` (stereo not drawn), the “cell shape (Z-score)” value is 8.88.

Take `CCn1cc(C(=O)O)c(=O)c2cc3c(cc21)OCO3`: the “cell shape (Z-score)” value stood at 3.52.

Still in this experiment, the particulars now being: 5 µM; 24 h; macrophage state: M2-polarized (IL-4 + IL-13), cytokines present during treatment.
As for `CC(=O)O[C@H]1CC[C@@]2(C)[C@H](CC[C@@H]3[C@@H]2CC[C@]2(C)[C@@H](C4=CC(=O)OC4)[C@@H](OC(C)=O)C[C@]32O)C1`, the “cell shape (Z-score)” value is -23.5.
